From PubChem BioAssay
Activity calls are given as the source filed them.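 The calls were made as follows, unless noted: active = NADPH fluorescence slope more negative than the mean of all samples by about 3 SD, 99.7% confidence; inactive = the rest.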

What was measured:
[1] = inhibitors of TNFa-induced NFkB p65 translocation, primary screen, imaging, HUVEC, MLSMR starter and 10KST1 sets (AID 438;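 active = inhibition above 20% together with a positive visual image hit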;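 also: compound added about 3h40 before a 20 min TNFalpha stimulation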;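 as to inhibition: signal is the nuclear over cytoplasmic p65 intensity ratio per well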); conditions: HUVEC TNFa-induced p65 nuclear translocation; cell count: measured here: nuclei count (cytotoxicity indicator), at 2.08 µM; inhibition: at 2 µM, stronger effect = higher value, 0% TNFa-plus-vehicle, 100% no-TNFa wells
[2] = inhibitors of mutant huntingtin aggregation, primary screen, imaging, exon1htt(103Q)mCFP cells, high-content imaging (AID 483;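 active = visual image review flags a hit and inhibition of aggregation exceeds 20%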;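 also: compound exposure lasted 3 days before fixation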;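 as to nuclei count: percent of the per-plate median nuclei count of sample wells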); conditions: exon1htt(103Q)mCFP cell line, aggregate imaging, at 2 µM; inhibition of aggregation: stronger effect = higher value; nuclei count: measured here: cell count, toxicity
[3] = inhibitors of E-selectin induction by TNFa, primary screen, imaging, HUVEC, immunofluorescence, MLSMR starter and 10KST1 sets (AID 487;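 active = visually confirmed hit in the image check and inhibition above 20%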;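 as to inhibition: signal is fraction of cell area covered by stained E-selectin grains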;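 as to nuclei count: 100% = median nuclei count of all wells on the same plate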); conditions: HUVEC TNFalpha-induced E-selectin immunofluorescence imaging, at 2 µM; inhibition: stronger effect = higher value; nuclei count: measured here: cell number, toxicity
[4] = target: Voltage-gated potassium channel subunit beta-2 (Rattus norvegicus) (UniProt P62483); assay: KvBeta enzyme negative modulators, primary screen, biochemical, NADPH fluorescence (AID 622;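 active = fluorescence slope higher than the sample average by over 3 SD, cut at about -0.22 in these data, passing the limit was not always enough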;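 also: slope of raw intensity against log time taken from 70 to 1610 s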); conditions: recombinant KvBeta, 4-cyanobenzaldehyde reduction, at 10 µM, stronger effect = higher value
Sequence of Voltage-gated potassium channel subunit beta-2 (Rattus norvegicus) (P62483 whole entry, looked up): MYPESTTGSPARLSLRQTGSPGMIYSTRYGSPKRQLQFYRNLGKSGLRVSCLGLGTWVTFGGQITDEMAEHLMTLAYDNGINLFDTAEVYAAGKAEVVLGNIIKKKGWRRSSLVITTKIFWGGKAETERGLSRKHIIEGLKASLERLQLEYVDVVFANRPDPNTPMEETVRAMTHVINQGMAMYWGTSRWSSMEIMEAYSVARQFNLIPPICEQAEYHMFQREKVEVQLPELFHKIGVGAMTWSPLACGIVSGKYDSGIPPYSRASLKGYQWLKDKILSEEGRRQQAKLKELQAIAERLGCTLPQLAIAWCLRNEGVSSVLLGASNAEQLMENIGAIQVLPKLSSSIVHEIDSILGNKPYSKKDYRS

[5] = target: Voltage-gated potassium channel subunit beta-2 (Rattus norvegicus) (UniProt P62483); assay: KvBeta positive modulators, primary screen, biochemical, NADPH fluorescence (AID 623); conditions: Recombinant KvBeta, NADPH fluorescence decrease slope, 10 min; at 10 µM; stronger effect = lower value;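 also: fluorescence intensity change per second fitted from 20 to 320 s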
[6] = target: Alpha-2C adrenergic receptor (Homo sapiens) (UniProt P18825); assay: modulators of alpha2C/GIRK thallium flux, primary screen, cell-based, HEK293 alpha2C/GIRK1/2 (AID 624;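 active = fluorescence slope after compound addition differing from the mean of all screened samples at 99.7% confidence, in either direction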;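 also: slope of fluorescence ratio to pre-addition baseline per second over 15 to 24 s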); conditions: thallium flux BTC fluorescence, at 10 µM, actives lie on both sides
Sequence of Alpha-2C adrenergic receptor (Homo sapiens) (P18825 whole entry, looked up): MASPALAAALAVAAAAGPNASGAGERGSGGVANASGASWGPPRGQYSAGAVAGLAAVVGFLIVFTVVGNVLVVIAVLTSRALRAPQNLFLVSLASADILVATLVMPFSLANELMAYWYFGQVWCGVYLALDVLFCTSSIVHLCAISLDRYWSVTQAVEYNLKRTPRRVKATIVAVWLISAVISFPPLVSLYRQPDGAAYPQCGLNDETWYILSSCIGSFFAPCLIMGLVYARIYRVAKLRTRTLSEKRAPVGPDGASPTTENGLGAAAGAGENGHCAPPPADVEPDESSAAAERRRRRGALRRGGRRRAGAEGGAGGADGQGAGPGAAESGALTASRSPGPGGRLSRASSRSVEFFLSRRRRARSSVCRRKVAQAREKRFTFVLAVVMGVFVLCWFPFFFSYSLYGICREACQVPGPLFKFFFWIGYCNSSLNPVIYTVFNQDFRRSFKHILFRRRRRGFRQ

[7] = inhibitors of Sendai virus-induced IRF3 signaling, primary screen, TLR/RLR signaling modifier project, cell-based, Sendai virus stimulus, luciferase, 10K MLSCN set (AID 602276;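 active = inhibition at or above 50% at 10 µM; inactive = inhibition below 50%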;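 also: firefly luciferase from ISG56 promoter only with Renilla not read in this screen; 0% = Sendai virus plus DMSO and 100% = medium plus DMSO without virus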); conditions: HEK293 RL24 IRF3 luciferase reporter, at 10 µM, stronger effect = higher value
[8] = inhibitors of poly I:C-induced TLR3 signaling, primary screen, cell-based, poly I:C stimulus, luciferase, 10K MLSCN set (AID 602277;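 active = inhibition of the reporter signal at or above 50%; inactive = inhibition below 50%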); conditions: HEK293-TLR3 RL24 IRF3 luciferase reporter, at 10 µM, stronger effect = higher value

Nc1nc(SCc2ccc(Cl)cc2Cl)n[nH]1
cell count [1]: 352 | inhibition [1]: -1.7% (inactive) | inhibition of aggregation [2]: -21.4% (inactive) | nuclei count [2]: 97.6% | inhibition [3]: -161% (inactive) | nuclei count [3]: 124% | fluorescence slope [4]: -0.387 (inactive) | NADPH fluorescence slope [5]: -4.5e-05 (inactive) | slope [6]: 0.00474 (inactive) | inhibition [7]: -12% (inactive) | inhibition [8]: -30.1% (inactive)

Cc1ccc(C(C(=O)NC2CCCCC2)N2CCOCC2)cc1 (stereo not drawn)
cell count [1]: 674 | inhibition [1]: -5.2% (inactive) | inhibition of aggregation [2]: -13% (inactive) | nuclei count [2]: 114% | inhibition [3]: -41.7% (inactive) | nuclei count [3]: 125% | fluorescence slope [4]: -0.468 (inactive) | NADPH fluorescence slope [5]: -0.000297 (inactive) | slope [6]: 0.00526 (inactive) | inhibition [7]: -0.432% (inactive) | inhibition [8]: 15.1% (inactive)

O=C1NC(c2cccnc2)C(C(=O)c2cccs2)C(O)(C(F)(F)F)N1 (stereo not drawn)
cell count [1]: 506 | inhibition [1]: -0.3% (inactive) | inhibition of aggregation [2]: 5% (inactive) | nuclei count [2]: 104% | inhibition [3]: 40.4% (inactive) | nuclei count [3]: 119% | fluorescence slope [4]: -0.363 (inactive) | NADPH fluorescence slope [5]: -3.5e-05 (inactive) | slope [6]: 0.00436 (inactive) | inhibition [7]: -6.6% (inactive) | inhibition [8]: -5.31% (inactive)

O=C(CSc1nc(-c2ccccc2)cs1)NC(=O)NCc1ccco1
cell count [1]: 355 | inhibition [1]: -1.1% (inactive) | inhibition of aggregation [2]: 1% (inactive) | nuclei count [2]: 75.7% | inhibition [3]: -105% (inactive) | nuclei count [3]: 125% | fluorescence slope [4]: -0.429 (inactive) | NADPH fluorescence slope [5]: 3.1e-06 (inactive) | slope [6]: 0.00572 (inactive) | inhibition [7]: 18.5% (inactive) | inhibition [8]: 3.13% (inactive)

Cc1nc2ccc(S(=O)(=O)NCC(=O)N(C)Cc3ccco3)cc2s1
cell count [1]: 355 | inhibition [1]: 5.2% (inactive) | inhibition of aggregation [2]: -6.5% (inactive) | nuclei count [2]: 95.6% | inhibition [3]: -12.8% (inactive) | nuclei count [3]: 101% | fluorescence slope [4]: -0.503 (inactive) | NADPH fluorescence slope [5]: -1.2e-05 (inactive) | slope [6]: 0.00704 (inactive) | inhibition [7]: 14.7% (inactive) | inhibition [8]: 14.5% (inactive)

COc1ccc(C(=O)N2CCN(C(=O)c3ccco3)CC2)cc1OC
cell count [1]: 546 | inhibition [1]: -3.9% (inactive) | inhibition of aggregation [2]: -2.2% (inactive) | nuclei count [2]: 108% | inhibition [3]: -184% (inactive) | nuclei count [3]: 199% | fluorescence slope [4]: -0.401 (inactive) | NADPH fluorescence slope [5]: -3.4e-05 (inactive) | slope [6]: 0.00558 (inactive) | inhibition [7]: 13.2% (inactive) | inhibition [8]: 13.7% (inactive)

CCOc1ccc(NC(=O)CSc2nc3cccnc3n2CC)cc1
cell count [1]: 579 | inhibition [1]: -15.8% (inactive) | inhibition of aggregation [2]: -26.9% (inactive) | nuclei count [2]: 92.3% | inhibition [3]: -54.8% (inactive) | nuclei count [3]: 102% | fluorescence slope [4]: -0.487 (inactive) | NADPH fluorescence slope [5]: -2.4e-05 (inactive) | slope [6]: 0.00547 (inactive) | inhibition [7]: 12.5% (inactive) | inhibition [8]: 25.8% (inactive)

CC(C)OC(=O)CSc1nnc(-c2ccc(C(C)(C)C)cc2)n1N
cell count [1]: 396 | inhibition [1]: -2.3% (inactive) | inhibition of aggregation [2]: 4.2% (inactive) | nuclei count [2]: 80.6% | inhibition [3]: -158% (inactive) | nuclei count [3]: 210% | fluorescence slope [4]: -0.469 (inactive) | NADPH fluorescence slope [5]: -3.9e-05 (inactive) | slope [6]: 0.00343 (inactive) | inhibition [7]: 1.32% (inactive) | inhibition [8]: 14% (inactive)

Cc1nc2ccccc2c2oc(C(=O)N3CCN(C(=O)c4ccco4)CC3)cc12
cell count [1]: 784 | inhibition [1]: 11.3% (inactive) | inhibition of aggregation [2]: 0% (inactive) | nuclei count [2]: 65.6% | inhibition [3]: 4.8% (inactive) | nuclei count [3]: 98.3% | fluorescence slope [4]: -0.585 (inactive) | NADPH fluorescence slope [5]: -1.4e-05 (inactive) | slope [6]: 0.00761 (inactive) | inhibition [7]: 6.87% (inactive) | inhibition [8]: 12.8% (inactive)

CCc1cc2c(=O)n(C(C)C(=O)OC3CCCCC3)cnc2s1 (stereo not drawn)
cell count [1]: 561 | inhibition [1]: 0% (inactive) | inhibition of aggregation [2]: 32% (inactive) | nuclei count [2]: 114% | inhibition [3]: -73.8% (inactive) | nuclei count [3]: 103% | fluorescence slope [4]: -0.486 (inactive) | NADPH fluorescence slope [5]: -3.4e-05 (inactive) | slope [6]: 0.00382 (inactive) | inhibition [7]: -49.6% (inactive) | inhibition [8]: -101% (inactive)

COc1ccc(NC(=O)CSc2nc3c(c(=O)n2-c2ccc(F)cc2)SCC3)cc1
cell count [1]: 596 | inhibition [1]: -5.8% (inactive) | inhibition of aggregation [2]: 20% (inactive) | nuclei count [2]: 53.8% | inhibition [3]: -11.9% (inactive) | nuclei count [3]: 91.5% | fluorescence slope [4]: -0.541 (inactive) | NADPH fluorescence slope [5]: -1.7e-05 (inactive) | slope [6]: 0.00814 (inactive) | inhibition [7]: 17.1% (inactive) | inhibition [8]: 26.3% (inactive)

COc1ccc(CCNC(=O)C2(C)CCC(=O)N2Cc2ccc3c(c2)OCO3)cc1OC (stereo not drawn)
cell count [1]: 822 | inhibition [1]: 0.6% (inactive) | inhibition of aggregation [2]: 18.7% (inactive) | nuclei count [2]: 106% | inhibition [3]: -37.2% (inactive) | nuclei count [3]: 116% | fluorescence slope [4]: -0.59 (inactive) | NADPH fluorescence slope [5]: -3.7e-05 (inactive) | slope [6]: 0.00743 (inactive) | inhibition [7]: 8.58% (inactive) | inhibition [8]: 36.6% (inactive)

Cc1ccc(N2CCN(C(=O)c3ccccc3)CC2)c(C)c1
cell count [1]: 484 | inhibition [1]: -0.5% (inactive) | inhibition of aggregation [2]: 1.9% (inactive) | nuclei count [2]: 100% | inhibition [3]: -70.1% (inactive) | nuclei count [3]: 106% | fluorescence slope [4]: -0.413 (inactive) | NADPH fluorescence slope [5]: -6.4e-05 (inactive) | slope [6]: 0.00418 (inactive) | inhibition [7]: 12% (inactive) | inhibition [8]: 0.924% (inactive)
